Test results published in the supplement of paper PMC10849652.
About 7,900 targets were measured; listed, in parts, are those with a hit and a random draw of the rest. About 0.6% of all pairs of compound and target were hits.

Compound: FC(F)(F)c1ccc(/C=C/c2nc(COc3ccc(CCCCn4ccnn4)cc3)co2)cc1 [mubritinib]
Assay: log2 fold change, soluble protein after heating vs DMSO (PISA); higher = thermal stabilisation; K562 cells, 10 uM, 30 min; active = over 0.2 and 3.5 SD of the protein, either way, in both replicates (recomputed)
Method in brief: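 K562 cells (2×10^6 cells/mL) were treated with 10 μM compound for 30 min, and aliquots were heated for 3 min over 48°C-58°C. Pooled aliquots were extracted in PBS with 0.5% NP-40 at 4°C, and the supernatant after 21,000xg for 90 min was measured by TMTpro 16plex LC-MS/MS with channel sums equalised. Reported thermal stability, relative to control samples and from duplicates, is a log2 fold change.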

Chain of UniProt P50750 (P50750 whole entry, looked up): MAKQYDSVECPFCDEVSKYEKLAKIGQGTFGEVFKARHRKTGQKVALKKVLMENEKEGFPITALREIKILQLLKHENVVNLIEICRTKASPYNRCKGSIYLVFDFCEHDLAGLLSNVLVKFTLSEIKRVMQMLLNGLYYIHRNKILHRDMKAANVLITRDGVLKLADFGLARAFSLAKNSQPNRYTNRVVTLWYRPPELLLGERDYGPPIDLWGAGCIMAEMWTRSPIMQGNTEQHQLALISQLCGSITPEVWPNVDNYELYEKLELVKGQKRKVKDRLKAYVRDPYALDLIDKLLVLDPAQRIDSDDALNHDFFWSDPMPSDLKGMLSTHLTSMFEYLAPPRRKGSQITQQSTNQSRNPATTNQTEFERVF
Chain of UniProt P41208 (P41208 whole entry, looked up): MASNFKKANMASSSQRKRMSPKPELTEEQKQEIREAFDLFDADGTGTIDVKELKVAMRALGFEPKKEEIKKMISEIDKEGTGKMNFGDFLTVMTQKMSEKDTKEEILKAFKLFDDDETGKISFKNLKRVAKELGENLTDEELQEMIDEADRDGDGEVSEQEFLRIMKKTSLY
Chain of UniProt Q96CF2 (Q96CF2 whole entry, looked up): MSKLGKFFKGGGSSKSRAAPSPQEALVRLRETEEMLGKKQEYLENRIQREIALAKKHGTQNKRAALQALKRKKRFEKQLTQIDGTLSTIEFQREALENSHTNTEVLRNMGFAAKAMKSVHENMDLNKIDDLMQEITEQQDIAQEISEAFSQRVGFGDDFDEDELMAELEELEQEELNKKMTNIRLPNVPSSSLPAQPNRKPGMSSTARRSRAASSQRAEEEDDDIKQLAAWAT
Chain of UniProt Q8WUX2 (Q8WUX2 whole entry, looked up): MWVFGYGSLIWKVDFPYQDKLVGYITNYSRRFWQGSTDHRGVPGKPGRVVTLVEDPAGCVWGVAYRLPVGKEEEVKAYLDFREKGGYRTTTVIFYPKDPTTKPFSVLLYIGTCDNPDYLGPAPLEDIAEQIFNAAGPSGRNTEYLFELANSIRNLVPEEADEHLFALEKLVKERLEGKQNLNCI
Chain of UniProt Q00534 (Q00534 whole entry, looked up): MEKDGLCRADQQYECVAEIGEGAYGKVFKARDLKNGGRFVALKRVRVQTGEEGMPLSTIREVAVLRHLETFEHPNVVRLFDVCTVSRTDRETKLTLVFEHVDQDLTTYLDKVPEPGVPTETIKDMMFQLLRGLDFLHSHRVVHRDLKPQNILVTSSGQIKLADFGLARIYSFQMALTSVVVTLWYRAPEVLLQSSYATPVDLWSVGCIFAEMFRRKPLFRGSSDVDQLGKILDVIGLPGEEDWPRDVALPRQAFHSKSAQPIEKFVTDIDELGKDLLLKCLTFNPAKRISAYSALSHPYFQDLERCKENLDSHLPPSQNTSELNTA
Chain of UniProt Q96RR4 (Q96RR4 whole entry, looked up): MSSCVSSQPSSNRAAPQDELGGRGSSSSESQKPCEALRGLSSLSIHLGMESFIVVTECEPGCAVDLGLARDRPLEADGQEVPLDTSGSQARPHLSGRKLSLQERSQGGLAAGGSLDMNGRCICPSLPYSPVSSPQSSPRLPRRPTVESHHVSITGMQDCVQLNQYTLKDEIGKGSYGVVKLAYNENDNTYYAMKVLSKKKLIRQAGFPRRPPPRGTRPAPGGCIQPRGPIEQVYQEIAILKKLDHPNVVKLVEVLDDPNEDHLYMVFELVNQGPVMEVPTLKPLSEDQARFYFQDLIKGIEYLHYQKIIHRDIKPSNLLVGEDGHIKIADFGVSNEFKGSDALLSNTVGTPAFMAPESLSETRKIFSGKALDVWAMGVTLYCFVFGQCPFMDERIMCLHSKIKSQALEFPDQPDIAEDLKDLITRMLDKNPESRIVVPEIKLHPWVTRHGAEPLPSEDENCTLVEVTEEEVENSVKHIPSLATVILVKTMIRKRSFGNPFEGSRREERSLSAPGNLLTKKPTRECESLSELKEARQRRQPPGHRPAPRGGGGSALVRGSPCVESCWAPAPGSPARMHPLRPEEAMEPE
Chain of UniProt Q96KP4 (Q96KP4 whole entry, looked up): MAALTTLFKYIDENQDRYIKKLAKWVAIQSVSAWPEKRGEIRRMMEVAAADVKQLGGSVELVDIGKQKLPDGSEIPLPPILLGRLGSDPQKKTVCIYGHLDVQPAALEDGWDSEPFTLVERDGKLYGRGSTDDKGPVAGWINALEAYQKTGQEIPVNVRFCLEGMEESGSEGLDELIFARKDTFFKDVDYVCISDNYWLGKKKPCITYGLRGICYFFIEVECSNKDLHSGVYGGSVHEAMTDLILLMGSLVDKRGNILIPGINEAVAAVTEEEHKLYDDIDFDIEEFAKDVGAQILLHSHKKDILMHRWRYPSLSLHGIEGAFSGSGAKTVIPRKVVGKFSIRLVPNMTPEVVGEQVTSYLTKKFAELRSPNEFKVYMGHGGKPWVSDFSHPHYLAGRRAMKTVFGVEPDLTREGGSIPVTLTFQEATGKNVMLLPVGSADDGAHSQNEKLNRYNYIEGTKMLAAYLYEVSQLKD
Chain of UniProt O95319 (O95319 whole entry, looked up): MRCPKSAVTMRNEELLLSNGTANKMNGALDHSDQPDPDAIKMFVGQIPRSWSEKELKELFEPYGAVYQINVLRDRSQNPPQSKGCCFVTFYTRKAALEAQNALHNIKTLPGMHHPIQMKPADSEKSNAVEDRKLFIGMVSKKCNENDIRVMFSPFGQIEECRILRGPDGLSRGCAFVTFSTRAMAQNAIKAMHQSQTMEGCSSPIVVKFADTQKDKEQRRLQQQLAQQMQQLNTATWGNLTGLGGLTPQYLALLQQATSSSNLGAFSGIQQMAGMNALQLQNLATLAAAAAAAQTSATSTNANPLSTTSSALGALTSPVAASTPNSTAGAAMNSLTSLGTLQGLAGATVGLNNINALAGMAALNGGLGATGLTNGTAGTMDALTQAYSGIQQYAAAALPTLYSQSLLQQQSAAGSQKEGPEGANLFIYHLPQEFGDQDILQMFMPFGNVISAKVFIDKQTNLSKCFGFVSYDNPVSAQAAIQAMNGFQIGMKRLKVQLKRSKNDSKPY
Chain of UniProt P46109 (P46109 whole entry, looked up): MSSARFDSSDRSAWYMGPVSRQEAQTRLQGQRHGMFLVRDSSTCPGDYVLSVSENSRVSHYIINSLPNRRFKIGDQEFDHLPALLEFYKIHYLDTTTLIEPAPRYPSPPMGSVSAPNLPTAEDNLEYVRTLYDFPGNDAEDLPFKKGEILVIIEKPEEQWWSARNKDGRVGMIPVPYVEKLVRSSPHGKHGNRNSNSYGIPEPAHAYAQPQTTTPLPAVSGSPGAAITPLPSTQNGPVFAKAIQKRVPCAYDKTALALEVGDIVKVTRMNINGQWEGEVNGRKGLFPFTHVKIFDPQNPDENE
Chain of UniProt Q9Y3X0 (Q9Y3X0 whole entry, looked up): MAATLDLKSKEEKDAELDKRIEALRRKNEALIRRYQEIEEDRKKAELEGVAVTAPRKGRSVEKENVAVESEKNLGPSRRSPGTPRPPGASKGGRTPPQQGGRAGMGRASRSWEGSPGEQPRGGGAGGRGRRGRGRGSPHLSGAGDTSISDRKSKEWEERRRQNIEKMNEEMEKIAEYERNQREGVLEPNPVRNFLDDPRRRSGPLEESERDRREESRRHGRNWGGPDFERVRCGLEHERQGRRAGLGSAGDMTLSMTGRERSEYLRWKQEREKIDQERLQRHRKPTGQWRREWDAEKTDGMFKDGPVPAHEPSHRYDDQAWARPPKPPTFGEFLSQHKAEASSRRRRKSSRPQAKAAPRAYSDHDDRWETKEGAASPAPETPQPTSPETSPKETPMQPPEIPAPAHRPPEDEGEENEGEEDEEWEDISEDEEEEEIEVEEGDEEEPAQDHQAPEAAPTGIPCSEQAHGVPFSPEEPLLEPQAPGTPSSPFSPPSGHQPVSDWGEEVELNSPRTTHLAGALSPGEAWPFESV
Chain of UniProt Q96JM3 (Q96JM3 whole entry, looked up): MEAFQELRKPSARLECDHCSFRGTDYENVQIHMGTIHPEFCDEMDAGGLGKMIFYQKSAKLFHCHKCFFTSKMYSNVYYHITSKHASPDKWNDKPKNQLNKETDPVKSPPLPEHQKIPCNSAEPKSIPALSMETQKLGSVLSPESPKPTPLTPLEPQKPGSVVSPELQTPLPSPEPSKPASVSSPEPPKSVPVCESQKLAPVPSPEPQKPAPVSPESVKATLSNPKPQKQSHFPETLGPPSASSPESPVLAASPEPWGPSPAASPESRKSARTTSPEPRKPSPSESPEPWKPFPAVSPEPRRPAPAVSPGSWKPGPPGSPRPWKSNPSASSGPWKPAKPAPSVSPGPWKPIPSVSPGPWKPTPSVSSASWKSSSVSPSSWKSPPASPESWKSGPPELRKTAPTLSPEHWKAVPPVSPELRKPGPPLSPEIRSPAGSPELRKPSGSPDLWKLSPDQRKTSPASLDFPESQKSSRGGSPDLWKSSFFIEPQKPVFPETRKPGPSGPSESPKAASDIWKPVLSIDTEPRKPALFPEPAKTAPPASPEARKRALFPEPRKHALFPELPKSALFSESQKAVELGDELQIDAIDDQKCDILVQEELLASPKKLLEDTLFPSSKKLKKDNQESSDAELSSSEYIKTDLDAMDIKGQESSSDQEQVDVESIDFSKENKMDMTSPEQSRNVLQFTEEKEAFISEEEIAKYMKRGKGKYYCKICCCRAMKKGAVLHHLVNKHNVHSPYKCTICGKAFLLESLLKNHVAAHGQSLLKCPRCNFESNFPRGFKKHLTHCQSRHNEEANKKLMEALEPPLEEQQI
Chain of UniProt O75208 (O75208 whole entry, looked up): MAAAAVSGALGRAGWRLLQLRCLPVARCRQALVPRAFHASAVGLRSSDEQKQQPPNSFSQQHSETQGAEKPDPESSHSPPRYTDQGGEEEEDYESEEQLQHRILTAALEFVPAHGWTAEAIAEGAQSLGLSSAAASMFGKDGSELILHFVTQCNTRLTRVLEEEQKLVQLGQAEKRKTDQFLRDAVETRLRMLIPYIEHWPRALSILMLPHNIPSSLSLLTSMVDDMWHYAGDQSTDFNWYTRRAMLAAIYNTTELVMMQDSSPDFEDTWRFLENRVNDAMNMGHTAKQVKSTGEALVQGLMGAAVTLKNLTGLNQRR
Chain of UniProt Q9P0B6 (Q9P0B6 whole entry, looked up): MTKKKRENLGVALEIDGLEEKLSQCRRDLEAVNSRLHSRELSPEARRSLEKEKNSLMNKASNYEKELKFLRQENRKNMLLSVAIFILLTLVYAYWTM

Target | log2 fold change
C9orf64 (UniProt Q5T6V5) | 0.282 (inactive)
CELF2 isoform 3 (UniProt O95319) | -0.006 (inactive)
CAMSAP1 isoform 3 (UniProt Q5T5Y3) | -0.005 (inactive)
CNOT4 isoform 6 (UniProt O95628) | 0.023 (inactive)
CSTF2 (UniProt P33240) | -0.046 (inactive)
CBX5 (UniProt P45973) | 0.062 (inactive)
CHD3 isoform 3 (UniProt Q12873) | -0.058 (inactive)
CCDC9 (UniProt Q9Y3X0) | -0.038 (inactive)
CHERP (UniProt Q8IWX8) | -0.07 (inactive)
COQ9 (UniProt O75208) | -0.04 (inactive)
CPQ (UniProt Q9Y646) | 0.044 (inactive)
CD81 (UniProt P60033) | 0.05 (inactive)
CDK6 (UniProt Q00534) | 0.012 (inactive)
CHMP4C (UniProt Q96CF2) | 0.039 (inactive)
CHAC2 (UniProt Q8WUX2) | 0.045 (inactive)
CSNK2B (UniProt P67870) | -0.017 (inactive)
CBR1 (UniProt P16152) | -0.01 (inactive)
CRKL (UniProt P46109) | 0.049 (inactive)

Target | log2 fold change
CHD4 isoform 2 (UniProt Q14839) | -0.06 (inactive)
COA6 isoform 2 (UniProt Q5JTJ3) | 0.041 (inactive)
CNDP2 (UniProt Q96KP4) | 0.101 (inactive)
CETN2 (UniProt P41208) | 0.036 (inactive)
CAMKK2 (UniProt Q96RR4) | -0.024 (inactive)
CKS1B (UniProt P61024) | 0.056 (inactive)
CHEK1 (UniProt O14757) | 0.048 (inactive)
CLPP (UniProt Q16740) | 0.004 (inactive)
CDK9 isoform 2 (UniProt P50750) | -0.067 (inactive)
CHAMP1 (UniProt Q96JM3) | 0.056 (inactive)
CCDC167 (UniProt Q9P0B6) | -0.043 (inactive)
CALCOCO2 isoform 4 (UniProt Q13137) | -0.025 (inactive)
CPSF3 (UniProt Q9UKF6) | 0.02 (inactive)
CLASP2 isoform 3 (UniProt O75122) | 0.022 (inactive)
CLSPN (UniProt Q9HAW4) | 0.053 (inactive)
COMMD2 (UniProt Q86X83) | 0.101 (inactive)
CLCN3 (UniProt P51790) | 0.024 (inactive)
CCNK isoform 4 (UniProt O75909) | 0.006 (inactive)
